# Rows were chosen to be rich in hits. Some 17% of all compounds tested hit in one or more screens of this group.
# ATXN viability: reduces viability in counter-screen for ATXN expression inhibitors | Potency, µM (doses to about 56.7 µM), most hits filed as cytotoxic | actives 0.49% (n = 400,000) | S2 cells (HEK-293 line with an ATXN2-luciferase reporter) viability, CellTiter-Fluor protease fluorescence, 24 h; further: nearly all actives have a fitted effect of over 40% in size
# ATXN2 expr inh: inhibitors of ATXN2 expression; HEK-293 ATXN2-luciferase reporter, luminescence, 24 h; Potency, µM (titrated, usually from 57 µM), most hits filed as inhibitors; actives 0.72% (n = 360,000); AID 1745845; further: nearly all actives have a fitted effect of over 55% in size
#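 qHTS (up to 57 uM final) was run with 24 h compound exposure of reporter cells at 37 °C. Each well was multiplexed: SteadyGlo luminescence measured ATXN2-luciferase expression after a fluorogenic Gly-Phe-AFC viability readout (25 uM final).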
# TDP1 cell noCPT: qHTS for Inhibitors of human tyrosyl-DNA phosphodiesterase 1 (TDP1): qHTS in cells in absence of CPT | DT40 Tdp1-/- hTDP1 cells, no CPT, ATP luminescence, 48 h | Potency, µM (top dose mostly 46.2 µM), usual class: inhibitors | actives 15% (n = 420,000) | AID 686978, 2013; further: nearly all actives have a fitted effect of over 55% in size
#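 Stably hTDP1-transfected Tdp1-null chicken DT40 cells were treated with library compounds minus camptothecin and grown for at least 48 hr at 37 °C, after which cellular ATP was quantified by luminescence.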
# TGFb SMAD3 inh: blocks TGF-b signaling. HepG2 CAGA-GFP TGF-b/SMAD3 reporter, GFP fluorescence, 18 h; TGF-beta stimulated, 500 pg/mL final. Potency, µM (doses to about 46.1 µM), hits mostly inhibitors. AID 588855. actives 1.2% (n = 410,000); further: nearly all actives have a fitted effect of over 65% in size
#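 First, reporter cells (HEPG2 CAGA-GFP) rested 2 h at 37 degrees C. Next, compounds were pinned in and TGF-beta added to 500 pg/mL final. After 18 h, GFP was imaged per cell and summed per well.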
# HepG2 tox: HepG2 cytotoxicity, counter-screen for TGF-b inhibitors | HepG2 CAGA-GFP viability, ATP luminescence, 18 h | Potency, µM (series often up to 46.1 µM), actives largely listed as cytotoxic | actives 0.76% (n = 410,000) | AID 588856
#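 CellTiter-Glo luminescence gave cytotoxicity after 18 hours at 37 degrees C. The cells were HepG2 CAGA-GFP in 1% FBS DMEM, stimulated with 500 pg/mL TGF-beta after compound addition. %Activity was normalised to no-cell wells (complete cell-killing) and DMSO (no toxicity), and curves were fitted and classified.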
# TDP1 cell CPT: growth inhibition of DT40 Tdp1-/-;hTDP1 cells with camptothecin (screen for TDP1 inhibitors); actives 12% (n = 420,000); Potency, µM (titrated, usually from 46.2 µM), actives largely listed as inhibitors; chicken DT40 Tdp1-/-;hTDP1 cells + 20 nM CPT, ATP luminescence, 48 h; further: nearly all actives have a fitted effect of over 55% in size
#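 Chicken DT40 Tdp1-/- cells complemented with human TDP1, 400 cells/well, exposed to compounds plus 20 nM camptothecin for at least 48 h at 37 C; viability read as ATP content by CellTiter-Glo luminescence.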
# Hits are given with their value; . = inactive; ? = inconclusive; / = no result shown; [ ] = another dose, or the depositor's remark. The call rests on the fitted dose curve; in most records, active means well fitted curve in the direction sought with a large enough effect; inconclusive means small, poorly fitted or top-dose-only effect, or another doubt; inactive means no such curve, though single readings can be large; an effect the other way counts as inactive or inconclusive.
SMILES,ATXN viability,ATXN2 expr inh,TDP1 cell noCPT,TGFb SMAD3 inh,HepG2 tox,TDP1 cell CPT
CCOC(=O)[C@@H]1[C@H]2COc3ccc(Br)cc3[C@@H]2N2C(=O)N(c3ccc(C(F)(F)F)cc3)C(=O)[C@]12C,.,.,16.4µM,.,.,?
COc1ccc(CC2(CO)COc3ccccc3C2=O)cc1 (stereo not drawn),.,.,16.4µM,.,.,?
COc1ccc2c(c1)CCCN2S(=O)(=O)c1ccc(Cl)cc1,.,?,15µM,?,.,23µM
Cc1cccc(NC(=O)CNC(=O)CN2C(=O)NC3(CCCCC3C)C2=O)c1C (stereo not drawn),.,.,.,.,.,.
CNc1nc(Nc2ccc(C(C)=O)cc2)nc(OC(C(F)(F)F)C(F)(F)F)n1,.,.,23µM,.,.,?
CN(C(=O)c1cccc(NC(=O)Cc2ccc(NC(=O)C3CCCN(C(=O)C4CCCCC4)C3)cc2)c1)C1CCCCC1 (stereo not drawn),?,.,?,?,.,?
C=CCn1c(-c2ccc(OC)cc2)nc2ccccc21,.,.,9.2µM,.,.,18.4µM
CCOc1ncccc1C(=O)Nc1ccc2nc(C)sc2c1,.,.,18.4µM,.,.,?
COc1cccc(-c2cnc3c(NC(C)=O)cc(-c4ccsc4)cn23)c1,.,.,15µM,?,.,13µM
CCN(CC)S(=O)(=O)c1ccc(C(=O)NCCSc2c[nH]c3ccccc23)cc1,?,.,?,.,.,21µM
CC1(C(=O)Nc2cccc(-n3cnnn3)c2)Cc2ccccc2C(=O)O1 (stereo not drawn),?,.,.,.,.,.
CC(C)Oc1ccc(F)cc1-c1cc(C(=O)Nc2ccccc2)[nH]n1,.,.,?,.,.,?
C/C(=N\NC(=O)c1c[nH]c2ccccc12)c1ccc(C)s1,.,.,.,.,.,.
COc1ccc(N(CC(=O)Nc2ccccc2OC)S(=O)(=O)c2ccc(NC(C)=O)cc2)cc1,.,.,5.2µM,.,.,5.2µM
COC(=O)C1=C(N)Oc2cc(C)n(CCCn3ccnc3)c(=O)c2C1c1cccc(Cl)c1 (stereo not drawn),.,?,.,.,.,.
COc1ccc(Cl)cc1NC(=O)Cn1nnc2sc3c(c2c1=O)CCC(C(C)(C)C)C3 (stereo not drawn),.,.,?,.,.,?
CCCc1cc(=O)n2[nH]c(NCc3ccc(OC)cc3)nc2n1,.,.,.,.,.,.
Cc1ccc2c(c1)C(=O)C(=O)N2CCCOc1ccccc1C,?,.,2.9µM,?,.,3.3µM
Nc1ccn([C@@H]2O[C@H](C(=O)N3CCCN(Cc4cccs4)CC3)[C@@H](O)[C@H]2O)c(=O)n1,.,.,.,.,.,.
CCCCCCc1cc2cc(S(=O)(=O)c3ccc(C)cc3)c(=O)oc2cc1O,/,?,?,?,.,?
CCOc1ccc(C(=O)NCC(c2ccc3c(c2)OCO3)N2CCN(C)CC2)cc1 (stereo not drawn),?,.,.,.,.,.
CCOC(=O)c1noc2ncnc(N3CCN(c4ccccc4OC)CC3)c12,.,.,2.9µM,?,.,4.6µM
Cc1c(CCOC(=O)C23CC4(C)CC(C)(CC(C)(C4)C2)C3)sc[n+]1CC(=O)c1ccccc1,.,.,?,10µM,20µM,?
COC(=O)c1sc(S(=O)(=O)N2CCC(C(=O)O)CC2)c(C(=O)OC)c1C,.,.,.,.,.,.
COC(=O)[C@@]12OC[C@]34[C@H]([C@@H](O)[C@@H]1O)[C@@]1(C)C(=O)C(O[C@@H]5OC(CO)[C@@H](O)[C@@H](O)[C@@H]5O)=C[C@@H](C)[C@@H]1C[C@H]3OC(=O)[C@H](OC(=O)/C=C(\C)C(C)(C)OC(C)=O)[C@@H]24 (stereo partly drawn),?,?,3.3µM,?,.,5.2µM
SMILES,ATXN viability,ATXN2 expr inh,TDP1 cell noCPT,TGFb SMAD3 inh,HepG2 tox,TDP1 cell CPT
COc1ccccc1NC(=O)c1sc2nc3c(cc2c1N)CCCCCC3,.,.,13µM,.,.,?
O=C(CSc1ccccc1C(=O)NCc1ccccc1)NC1CCCCCCC1,?,.,?,.,.,?
Cc1cc2nc(N=C(N)N)nc(C)c2cc1C,?,/,8.2µM,.,.,15µM
O=C(NCC(c1ccc2c(c1)OCO2)N1CCN(c2ccccc2)CC1)c1ccc(F)c(F)c1 (stereo not drawn),?,.,2.3µM,?,.,5.2µM
COc1ccc(Oc2ncc3nc(-c4ccc(F)cc4)c(=O)n(Cc4cccs4)c3n2)cc1,/,/,.,/,/,.
COc1ccc(NC(=O)C(C)n2nc(-c3ccc(C)c(C)c3)ccc2=O)cc1OC (stereo not drawn),?,.,16.4µM,?,.,23.1µM
O=C(NC(c1ccccc1)c1ccsc1)C1CCN(CCOc2ccc(Cl)cc2Cl)CC1 (stereo not drawn),/,?,?,?,.,?
O=S(=O)(c1cnccc1N1CCN(CCO)CC1)N1CCCCC1,.,.,.,.,.,.
Cc1cc(C(F)(F)F)nn1-c1nc(-c2ccccc2)cc(C(F)(F)F)n1,.,.,?,.,.,?
C[C@@]12C(=O)N(Cc3ccc(-c4ccccc4)cc3)CC(=O)N1[C@H](/C=C/c1ccccc1)[C@@H]1C(=O)N(c3ccccc3)C(=O)[C@@H]12,?,.,23µM,.,.,?
CN(CCCN(Cc1ccc(Cl)cc1)c1ccc(Br)cn1)C(=S)NCCCc1cnc[nH]1,/,/,?,?,.,13µM
CC(C)CCN1CCN(Cc2cccc(C(F)(F)F)c2)CC1CCO (stereo not drawn),.,/,?,.,.,?
O=c1cc(C(F)(F)F)[nH]c2c(C(F)(F)F)cccc12,?,?,16µM,?,.,18µM
CC1CCN(C(=O)CSc2nc(C3CC3)nc3ccccc23)CC1,?,.,?,.,.,?
CC(=O)N1N=C(c2ccc(C)cc2)CC1c1cn(-c2ccccc2)nc1-c1cccs1 (stereo not drawn),.,.,?,.,.,16.4µM
C=C1C2CC[C@@]3(C)C(c4ccoc4)OC(=O)C[C@@]13OC1CC(OC(C)=O)C(C)(C)C(CC(=O)OC)[C@@]12C (stereo partly drawn),/,/,12µM,/,/,13µM
OC[C@@H]1CN(Cc2cccc(C(F)(F)F)c2)C[C@H](n2cnc3c(NCc4ccco4)ncnc32)O1,.,.,?,.,.,18µM
COc1ccc(/C=N/Nc2cc(C)nc(N)n2)cc1,.,.,.,.,.,.
COc1ccccc1C(=O)NCCC(=O)NCC(c1ccco1)N1CCCC1 (stereo not drawn),.,.,.,.,.,.
O=c1c(-c2cccs2)nc2cnc(N3CCNCC3)nc2n1C1CC1,/,/,21µM,/,/,?
CC(C)CCNC(=O)C(c1ccc(O)cc1)N(C(=O)C1COc2ccccc2O1)c1cccc(O)c1 (stereo not drawn),.,.,20.6µM,?,.,?
